# Compounds with a hit are over-represented: about 8% of the library has one in this group of screens.
# HT1080 IDH1KD tx – HT-1080 IDH1 knockdown cell toxicity (counter line) | HT-1080 IDH1 knockdown viability, ATP luminescence, 48 h | Potency, µM (highest dose often 46.1 µM), without a hit: top-dose activity, negative = toxicity, usual class: cytotoxic | 360,000 compounds, 2% hits | AID 686971;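 further: 0% = DMSO wells and -100% = cell-free medium wells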
#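 In this qHTS, HT-1080 cells depleted of IDH1 are exposed for 48 h at 37 °C to compound titrations. Toxicity is scored from CellTiter-Glo luminescence, with DMSO as full viability and medium alone as none.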
# MCF10A rerep – DNA re-replication induction in MCF 10a cells; MCF 10A DNA re-replication, Hoechst nuclear intensity, 48 h; Potency, µM (doses to about 46.1 µM), for the others: at the highest dose activity, positive = re-replication, usual class: activators; AID 624296; 350,000 compounds, 2.9% hits; further: % of control where 0% means no effect; nearly all actives have a fitted effect of over 50% in size
# KB-V1 MDR tox – KB-V1 MDR subline cytotoxicity. KB-V1 MDR cells viability, CellTiter-Glo, 72 h. Potency, µM (series often up to 46.1 µM), most hits filed as cytotoxic. 400,000 compounds, 3.4% hits; further: on the % scale 0 is the no-effect control and ±100 the full control effect; nearly all actives have a fitted effect of over 60% in size
#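 KB-V1, DMEM (no phenol red) + 10% FBS; cpd pin-transferred, titration series; 72 h, 37 degrees C; CellTiter-Glo, luminescence. Data normalized, curve-fit.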
# KB-3-1 cytotox – kills parental KB-3-1 adenocarcinoma cells. 400,000 compounds, 1.4% hits. KB-3-1 viability, CellTiter-Glo ATP luminescence, 72 h. Potency, µM (titrated, usually from 46.1 µM), hits mostly cytotoxic; further: on the % scale 0 is the no-effect control and ±100 the full control effect; nearly all actives have a fitted effect of over 60% in size
#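 Multi-concentration cytotoxicity screen in KB-3-1 cells grown in DMEM lacking phenol red with 10% FBS. After 72 h at 37 °C with compound, ATP-dependent luminescence was recorded.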
# HT1080-NT tox – kills 2HG-producing HT-1080-NT fibrosarcoma cells; HT-1080-NT fibrosarcoma viability, CellTiter-Glo ATP luminescence, 48 h; Potency, µM (highest dose often 46.1 µM), without a hit: at the highest dose activity, negative = less viability, hits mostly cytotoxic; 360,000 compounds, 1.6% hits; AID 686970;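 further: NT is the 2HG producing partner of a matched IDH1 knockdown line; 0% = DMSO-treated cells and -100% = media-only wells without cells; nearly all actives have a fitted effect of over 55% in size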
#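 750 cells/well, RPMI + 5% FBS; 2 h settle, compound pin-transfer, 48 h at 37 degrees C. CellTiter-Glo 10 min RT, luminescence. Normalized to DMSO and media-only wells.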
# SW480 rereplic – DNA re-replication induction in SW480 cells; SW480 DNA re-replication, Hoechst DNA content imaging, 48 h; Potency, µM (series often up to 46.1 µM), for the others: at the highest dose re-replication activation, actives largely listed as activators; 340,000 compounds, 1.8% hits; further: % of control where 0% means no effect; nearly all actives have a fitted effect of over 55% in size
#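 Quantitative HTS format with DMSO vehicle controls; 48 hr drug incubation at 37 C, then 40 min Hoechst staining and scanning imager measurement at 405 nm excitation.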
# An asterisk follows results filed as active; i = inactive; ? = inconclusive; / = no result shown; [ ] = remark or other dose. The call rests on the fitted dose curve; in most records, active means well fitted curve in the direction sought with a large enough effect; inconclusive means small, poorly fitted or top-dose-only effect, or another doubt; inactive means no such curve, though single readings can be large; an effect the other way counts as inactive or inconclusive. Potency means the concentration at half of the fitted maximal effect.
SMILES,HT1080 IDH1KD tx,MCF10A rerep,KB-V1 MDR tox,KB-3-1 cytotox,HT1080-NT tox,SW480 rereplic
COc1ccc(CCn2c3c(c(=O)[nH]c2=O)C(NC(=O)c2ccccc2)(C(F)(F)F)C(=O)N3)cc1OC (centres undefined),/,/,?,i,/,/
O=C(c1ccc(OC2CCN(Cc3ccc(C(F)(F)F)cc3)CC2)cc1)N1CCCCC1,16%,?,i,i,13%,-2%
O=S(=O)(Nc1ccc(N=Nc2ccc(O)c3ccccc23)cc1)c1ccccc1,?,15%,i,i,-22%,-5%
Cc1cc(S(=O)(=O)N2CCCC2)ccc1OCC(=O)NC1CCCC1,-7%,1%,i,i,6%,0%
Cc1ccc2c(=O)cc(C(=O)Nc3cccc(C(F)(F)F)c3)oc2c1C,/,/,i,i,/,/
Cc1cc2nc(-c3ccc(SCC(=O)Nc4ccc(S(=O)(=O)N5CCCC5)cc4)nc3)[nH]c2cc1C,?,21µM*,i,i,?,?
O=C1C(Cl)=C(Nc2ccc(O)cc2)C(=O)c2ccccc21,16µM*,2.9µM*,?,?,6.5µM*,-12%
CC(=O)c1ccc(Nc2cc(C)nc3nc(Cc4ccc(Cl)cc4)nn23)cc1,/,/,i,i,/,/
COc1cc2oc(=O)cc(-c3ccc(-c4ccc(N(C)C)cc4)cc3)c2c(OC)c1OC,-5%,1µM*,i,i,-2%,-27%
Cc1cc(NC(=O)CSc2nnc(-c3c[nH]c4ccccc34)n2-c2ccc(Cl)cc2)no1,11µM*,16%,i,i,-3%,?
Fc1cccc(-c2nnn3c2nc(Cl)c2ccccc23)c1,?,2.6µM*,i,i,-11%,5.8µM*
O=C1CC(c2cccs2)c2cc3c(cc2N1)OCCO3 (centres undefined),-9%,18µM*,i,i,-40%,4%
COc1ccc(NC(=O)CN(C)C(=O)c2cn(-c3ccccc3)nc2-c2ccc(Cl)cc2)cc1,?,15%,23µM*,?,?,23µM*
Cc1ccccc1NC(=O)Nc1nnc(N2CCCCCC2)s1,/,/,i,i,/,/
COc1ccc(C)cc1N(C(=O)COc1ccccc1)c1nc2ccccc2s1,-10%,3%,21µM*,i,2%,4%
COc1ccc(/C=C/C(=O)c2c(C)cc(C)[nH]c2=O)c2ccccc12,12µM*,18µM*,i,?,?,?
CCC/C=N/NC(=O)c1[nH]c2c([N+](=O)[O-])cccc2c1C,?,6.5µM*,i,23µM*,?,18µM*
COC(=O)c1cccnc1-n1c(=O)c2cccnc2n(Cc2cccc([N+](=O)[O-])c2)c1=O,7%,-2%,i,i,-10%,0%
O=C1NC(=Nc2ccccc2Cl)S/C1=C\c1cccc([N+](=O)[O-])c1,-13%,?,i,?,?,-7%
CCN1CCN(C(c2ccccc2)c2nnnn2C(C)(C)C)CC1 (centres undefined),11%,/,i,i,14%,/
Cc1ccc(S(=O)(=O)N2CCN(Cc3cc(Br)ccc3O)CC2)cc1,/,/,i,i,/,/
CCOC(=O)c1[nH]c(C)c(C(=O)Nc2cc(OC)ccc2OC)c1C,0.56µM*,0.63µM*,0.5µM*,1.3µM*,0.63µM*,1.3µM*
O=C1/C(=C/c2ccco2)N=C(N2CCCCC2)N1c1ccccc1,0%,?,i,i,8%,?
CCCC1=C(C(=O)OCC)C(c2ccc(F)cc2)n2ncnc2N1 (centres undefined),3%,11%,i,i,5%,5%
O=c1c2ccccc2nc(COc2ccccc2)n1/N=C/c1cn[nH]c1-c1ccccc1,-27%,?,21µM*,i,-24%,-3%
SMILES,HT1080 IDH1KD tx,MCF10A rerep,KB-V1 MDR tox,KB-3-1 cytotox,HT1080-NT tox,SW480 rereplic
O=C(CNC(=S)N(Cc1ccccc1)Cc1ccccc1F)NCc1ccc(Cl)cc1,?,23µM*,?,i,?,17%
Cn1c(=O)c2c(nc(SCC(=O)Nc3ccccc3F)n2Cc2ccccc2F)n(C)c1=O,/,/,i,i,/,/
CCC(C)c1ccccc1OCCn1c(CCNC(=O)C2CCCCC2)nc2ccccc21 (centres undefined),/,/,i,?,/,/
N#C/C(=C/c1ccc([N+](=O)[O-])cc1)C(N)=O,11%,1%,i,i,-8%,0%
O=[N+]([O-])c1cc(C(F)(F)F)ccc1NCCc1c[nH]c2ccc(O)cc12,13µM*,-8%,i,i,13µM*,13%
COc1ccc(N2CCN(CCS(=O)(=O)c3cc(Cl)ccc3Cl)CC2)cc1,-2%,5.8µM*,i,i,-5%,7.3µM*
CSc1cccc(NC(=O)C2CCN(S(=O)(=O)c3ccc4c(c3)CCCN4C(=O)C3CCC3)CC2)c1,/,/,i,i,/,/
COc1ccc(N2COC3c4cccc5cccc(c45)C32)cc1 (centres undefined),4%,23µM*,i,i,4%,1%
O=C(/C=C/c1ccccc1)n1cnnc1SC/C=C/c1ccccc1,13%,27%,i,i,1%,-3%
COc1cc(-c2nc3ccc4ccccc4c3c3c2CCC3)cc(OC)c1O,?,15µM*,?,?,?,?
CC(=O)Nc1ccc(-c2ccnc3c2CC(C(=O)Nc2cccc(Oc4ccccc4)c2)O3)cc1 (centres undefined),15µM*,/,?,?,?,/

# Assay outcomes from PubChem.
